Assay outcomes as filed in PubChem.
This is a sample that favours compounds with a hit; in the whole collection about 19% have one here.
HT1080 IDH1KD tx = qHTS for induction of synthetic lethality in tumor cells producing 2HG: qHTS for the HT-1080-IDH1KD cell line. HT-1080 IDH1 knockdown viability, ATP luminescence, 48 h. Potency, µM (series often up to 46.1 µM), for inactives: at the highest dose activity, negative = toxicity, usual class: cytotoxic. hit rate 2% among 360,000. AID 686971, 2013;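 further: potency means the concentration at half of the fitted maximal effect; 0% = DMSO wells and -100% = cell-free medium wells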
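In this qHTS, HT-1080 cells depleted of IDH1 are exposed for 48 h at 37 °C to compound titrations. Toxicity is scored from CellTiter-Glo luminescence, with DMSO as full viability and medium alone as none.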
HT1080-NT tox = qHTS for induction of synthetic lethality in tumor cells producing 2HG: qHTS for the HT-1080-NT fibrosarcoma cell line; Potency, µM (series often up to 46.1 µM), without a hit: top-dose activity, negative = less viability, actives largely listed as cytotoxic; hit rate 1.6% among 360,000; HT-1080-NT fibrosarcoma viability, CellTiter-Glo ATP luminescence, 48 h;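 further: NT is the 2HG producing partner of a matched IDH1 knockdown line; potency means the concentration at half of the fitted maximal effect; 0% = DMSO-treated cells and -100% = media-only wells without cells; nearly all actives have a fitted effect of over 55% in size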
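Viability of the 2HG-overproducing fibrosarcoma line after 48 hours of compound exposure at 37 degrees C was determined by luminescence with CellTiter-Glo, and concentration-effect curves were then fitted and categorized.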
IL-1B inflam inh = qHTS for Inhibitors of Inflammasome Signaling: IL-1-beta AlphaLISA Primary Screen | THP-1 LPS/ATP IL-1B secretion, AlphaLISA, 16 h; active compounds read low | activity change, % at 57.5 µM | hit rate 4.7% among 360,000; in the data active means activity change below about -50%; inconclusive means mostly about -30% to -49%
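Secreted IL-1B measured by AlphaLISA bead assay after 16 h compound exposure of THP-1 cells; compounds (final up to 57.5 uM) added 1 h before LPS (250 ng/mL) and ATP (1.25 mM) stimulation; lower signal means less secretion.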
DT40 TDP1 no CPT = qHTS for Inhibitors of human tyrosyl-DNA phosphodiesterase 1 (TDP1): qHTS in cells in absence of CPT; Potency, µM (doses to about 46.2 µM), inactives show top-dose activity change, negative = growth inhibition, most hits filed as inhibitors; hit rate 15% among 420,000; DT40 Tdp1-/- hTDP1 cells, no CPT, ATP luminescence, 48 h; further: potency means the concentration at half of the fitted maximal effect; nearly all actives have a fitted effect of over 55% in size
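Cells were dispensed at 400 per well, compounds added by pin tool, plates incubated ≥48 hr at 37 °C, then CellTiter-Glo added for 30 min at room temperature before luminescence reading. Line: DT40 Tdp1-/- complemented with hTDP1; camptothecin omitted.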
ELG1 DNA repair = qHTS screen for small molecules that inhibit ELG1-dependent DNA repair in human embryonic kidney (HEK293T) cells expressing luciferase-tagged ELG1; HEK293T ELG1-luciferase reporter, luminescence, 16 h; DNA damage induced by 5-fluorouridine; Potency, µM (doses to about 46.1 µM), inactives show at the top dose activity change, negative = inhibition, usual class: inhibitors; hit rate 2.3% among 330,000; AID 504467, 2011; further: potency means the concentration at half of the fitted maximal effect; nearly all actives have a fitted effect of over 55% in size
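Reporter activity after DNA damage by 5-fluorouridine is monitored. Compound-treated cells incubate 16 hr at 37 °C, then ONE-Glo is added for 30 min before luminescence reading.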
TDP1 cell CPT = qHTS for Inhibitors of human tyrosyl-DNA phosphodiesterase 1 (TDP1): qHTS in cells in presence of CPT | hit rate 12% among 420,000 | Potency, µM (titrated, usually from 46.2 µM), without a hit: top-dose activity change, negative = growth inhibition, actives largely listed as inhibitors | chicken DT40 Tdp1-/-;hTDP1 cells + 20 nM CPT, ATP luminescence, 48 h; further: potency means the concentration at half of the fitted maximal effect; nearly all actives have a fitted effect of over 55% in size
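Chicken DT40 Tdp1-/- cells stably complemented with human TDP1 were seeded at 400 cells/well in medium containing 20 nM camptothecin, exposed to pin-transferred compounds, and grown at 37 °C for at least 48 hr. Viability was read as ATP luminescence.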
* marks the source's active call; other numbers are inactive results; [ ] = dose if it differs, or a comment. Unless noted, the call rests on the fitted dose curve; in most records, active means well fitted curve in the direction sought with a large enough effect; inconclusive means small, poorly fitted or top-dose-only effect, or another doubt; inactive means no such curve, though single readings can be large; an effect the other way counts as inactive or inconclusive. Unless noted, on the % scale 0 is the no-effect control and ±100 the full control effect.

C(=N\Nc1nc2ccccc2[nH]1)/c1cccc2cccnc12 was read as HT1080 IDH1KD tx inconclusive, HT1080-NT tox inconclusive, IL-1B inflam inh 217.0, DT40 TDP1 no CPT 2.91µM*, ELG1 DNA repair inconclusive and TDP1 cell CPT 2.59µM*.
`COc1ccc(-n2nnnc2SCC(=O)Nc2ccc3c(c2)OCCO3)c(OC)c1` gave HT1080 IDH1KD tx -14.5%, HT1080-NT tox -9.0%, IL-1B inflam inh 7.3, DT40 TDP1 no CPT 23.1µM*, ELG1 DNA repair 20.6µM* and TDP1 cell CPT 13µM*.
Screening O=C(NCc1nnc2n1CCN(Cc1cccc(C(F)(F)F)c1)CC2)c1ccncc1 returned DT40 TDP1 no CPT -14.9% and TDP1 cell CPT -21.7%.
`COc1ccc(S(=O)(=O)N2CCCOC2CNC(=O)C(=O)NCCc2ccco2)cc1C` (stereo not given) gave HT1080 IDH1KD tx 18.4µM*, HT1080-NT tox 16.4µM*, IL-1B inflam inh 50.6, DT40 TDP1 no CPT 7.31µM*, ELG1 DNA repair 1.2% and TDP1 cell CPT 5.8µM*.
`COc1ccccc1CNC(=O)C(=O)NCCC1CCCCN1S(=O)(=O)c1ccccc1` (stereo not given) gave HT1080 IDH1KD tx -2.5%, HT1080-NT tox 0.5%, IL-1B inflam inh -11.2, DT40 TDP1 no CPT inconclusive, ELG1 DNA repair inconclusive and TDP1 cell CPT inconclusive.
Screening CN(C)c1ccc(/C=N/NC(=O)C2COc3ccccc3O2)o1 (stereo not given) returned HT1080 IDH1KD tx -4.4%, HT1080-NT tox inconclusive, IL-1B inflam inh 25.2, DT40 TDP1 no CPT -13.6%, ELG1 DNA repair -7.6% and TDP1 cell CPT inconclusive.
Screening COc1ccccc1N1CCN(C(=O)c2oc3ccccc3c2C)CC1 returned HT1080 IDH1KD tx 0.2%, HT1080-NT tox 2.2%, IL-1B inflam inh 44.6, DT40 TDP1 no CPT 20.6µM*, ELG1 DNA repair 2.7% and TDP1 cell CPT 16.4µM*.
Screening CC(=O)c1ccc(NC(=O)CCc2c(C)nc3cc(-c4ccc(Cl)cc4)nn3c2C)cc1 returned DT40 TDP1 no CPT 6.51µM* and TDP1 cell CPT inconclusive.
`C=C1CCC[C@]2(C)C[C@H]3OC(=O)C(CN4CCCCC4CO)[C@H]3CC12` (stereo not given in full) gave HT1080 IDH1KD tx inconclusive, HT1080-NT tox inconclusive, DT40 TDP1 no CPT 11.6µM*, ELG1 DNA repair 9.6% and TDP1 cell CPT 4.61µM*.
`CCOc1ccc(CCNc2nc3ccccc3n3cnnc23)cc1OCC` gave HT1080 IDH1KD tx -2.8%, HT1080-NT tox -13.0%, IL-1B inflam inh 4.9, DT40 TDP1 no CPT 18.4µM*, ELG1 DNA repair 20.6µM* and TDP1 cell CPT inconclusive.
COc1cc2[nH]c(=O)n(CCC(=O)N3CCc4ccccc4C3)c(=O)c2cc1OC was read as HT1080 IDH1KD tx 10.3%, HT1080-NT tox 29.3%, IL-1B inflam inh -5.9, DT40 TDP1 no CPT -22.5%, ELG1 DNA repair -3.6% and TDP1 cell CPT 4.6%.
Screening C[C@@H](CN(C)C[C@H]1C(=O)O[C@@H]2C[C@@]3(C)CCC[C@]4(CO4)C3CC21)[C@H](O)c1ccccc1 (stereo not given in full) returned DT40 TDP1 no CPT 2.1%[9.04 µM] and TDP1 cell CPT 13.8%[9.04 µM].
For CNC(=O)c1cccn1-c1ccsc1C(=O)OC the results were HT1080 IDH1KD tx 16.0%, HT1080-NT tox 28.4%, IL-1B inflam inh -0.6, DT40 TDP1 no CPT 18.4µM*, ELG1 DNA repair 4.3% and TDP1 cell CPT inconclusive.
`Cc1ccc(CNC(=O)c2nnn(CC(=O)Nc3cc(C)ccc3C)c2N)cc1` gave DT40 TDP1 no CPT 0.8% and TDP1 cell CPT 0.3%.
For COc1cccc(NC(=O)COC(=O)C2CC(=O)N(c3ccc(C)cc3)C2)c1 (stereo not given) the results were HT1080 IDH1KD tx 10.4%, HT1080-NT tox 1.3%, IL-1B inflam inh 27.0, DT40 TDP1 no CPT 3.5%, ELG1 DNA repair 4.5% and TDP1 cell CPT 9.1%.
Screening CCCCC(=O)N(C)c1c(CC)nc2c(OCCOc3ccc(F)cc3)cccn12 returned HT1080 IDH1KD tx -12.3%, HT1080-NT tox -2.2%, IL-1B inflam inh -22.9, DT40 TDP1 no CPT 18.4µM* and TDP1 cell CPT 14.6µM*.
For CCN(CC)S(=O)(=O)c1cccc(C(=O)Nc2ccccc2C(=O)Nc2ccc(Cl)cc2)c1 the results were DT40 TDP1 no CPT 18.4µM* and TDP1 cell CPT inconclusive.
Screening CC(C)CC1=NN(C(=O)c2cccnc2)C(O)(C(F)(F)F)C1 (stereo not given) returned HT1080 IDH1KD tx 17.0%, HT1080-NT tox 6.9%, IL-1B inflam inh 14.0, DT40 TDP1 no CPT 2.91µM*, ELG1 DNA repair 0.9% and TDP1 cell CPT 4.11µM*.
Screening CCCCOCCCNC(=O)C[C@@H]1C[C@@]2(C(=O)OCC)CCC=C2N(Cc2ccccc2)C1=O returned HT1080 IDH1KD tx 17.0%, HT1080-NT tox 12.7%, IL-1B inflam inh -4.5, DT40 TDP1 no CPT inconclusive and TDP1 cell CPT inconclusive.
O=C(c1cccn2c(=O)c3ccccc3nc12)N1CCN(c2ccccn2)CC1 was read as HT1080 IDH1KD tx 4.5%, HT1080-NT tox 24.0%, IL-1B inflam inh 18.0, DT40 TDP1 no CPT inconclusive, ELG1 DNA repair inconclusive and TDP1 cell CPT -13.2%.
For Cc1cnnc2ccccc12 the results were DT40 TDP1 no CPT -4.8% and TDP1 cell CPT 2.4%.
For Cc1ccc(-c2nc3n(n2)C(c2ccccc2C)C=C(c2ccc(Cl)cc2)N3)cc1 (stereo not given) the results were DT40 TDP1 no CPT 23.1µM* and TDP1 cell CPT inconclusive.
